Source: PubChem (National Center for Advancing Translational Sciences (NCATS))
Only a selection was taken, and hits are over-represented in it overall.
Pf Dd2 growth = Plasmodium falciparum Dd2 growth inhibition | P. falciparum Dd2 growth, SYBR Green, 72 h | Potency, µM (top dose mostly 28.9 µM), for the others: at the highest dose activity, negative = inhibition, usual class: inhibitors | hit rate 4.3% among 120,000; active means well fitted inhibition curve with a large enough effect;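 further: plate controls were DMSO vehicle for no effect and reference drug for full effect; nearly all actives have a fitted effect of over 65% in size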
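Infected erythrocytes (Dd2, 0.3% parasitemia, 2.5% hematocrit final) are added to compound in RPMI-1640/Albumax II medium, grown 72 h at 37C in low oxygen, then lysed with saponin/Triton-X containing SYBR Green and read by fluorescence.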
Starred values were filed as active, the others as inactive; i = inactive; [ ] = dose if it differs, or a comment. Potency means the concentration at half of the fitted maximal effect.

SMILES	Pf Dd2 growth
CC1(NC(=O)C2CC2)CN(Cc2nc(-c3cccc(F)c3)cs2)C1	-22.5%[44.1 µM]
COc1ccc(C(=O)N2CCC3(CC2)N(C)C(=O)CS3(=O)=O)cc1F	8.4%
O=C(CCN1CCCCO1)N1CCCC(N2CCN(c3ccccc3)CC2)C1 (stereo unspecified)	-6.1%
CCCN(C)C(=O)c1cn2cc(-c3cccc(Cl)c3)n(CC=C(C)C)c(=O)c2n1	12.6µM*
O=C1Nc2ccc(-c3cccc(C(F)(F)F)c3)cc2C(=O)N2CCN(C(=O)[C@@H]3CSCN3)C[C@H]12	i
CC(=O)N[C@H]1C[C@@H](Cc2cc(CN3CCCCC3)on2)C1(C)C	22.4µM*
Cc1noc([C@H]2CCN(C(=O)NCc3ccccc3)C[C@H]2NC(=O)C2CC2)n1	i[5.79 µM]
O=C1CCCCC(C(=O)NCCc2ccccc2)N1 (stereo unspecified)	10.5%
COc1cccc(CN2C[C@@H](CO)[C@H](c3ccccn3)C2)c1OC	-27.0%
CCc1ccccc1NC(=O)C1CCCN(S(=O)(=O)c2cccc3nsnc23)C1 (stereo unspecified)	-24.5%
OCCCc1nc2n(n1)C(c1cccc(Cl)c1)C=C(c1ccccc1)N2 (stereo unspecified)	i
C=CCNC(=O)N1CCC(O)(c2csc(CN3CCN(c4ccccn4)CC3)n2)CC1	1.5%
Cc1ccc2nc(N(Cc3cccnc3)C(=O)C3COc4ccccc4O3)sc2c1 (stereo unspecified)	5.6%
CCc1cccc2c(C(CC(=O)NCCc3ccc(OC)c(OC)c3)c3cccc(OC)c3)c[nH]c12 (stereo unspecified)	-15.6%
COCC(=O)N1CCC2(CC1)CN(c1ccccc1)C2=O	-4.0%
CCC(=O)C1=C(c2ccc(Cl)cc2)N(C(=O)CC)n2c(C)nnc2S1	2.82µM*
CN(C)CCNC(=O)c1n[nH]c2c1CN(C(=O)c1cc(F)ccc1F)CC2	-21.3%
COc1cccc(-c2cc(-c3ccc(=O)[nH]c3)c3cncn3c2)c1	i
O=C(c1ccc(Br)s1)N(Cc1cccnc1)c1nc2ccc(F)cc2s1	2.51µM*
CCOC(=O)C1CCCN(C(=O)CC(c2cccc([N+](=O)[O-])c2)c2c[nH]c3c(CC)cccc23)C1 (stereo unspecified)	12.6µM*
Cc1ccccc1Cn1c(CN2CCCC(C)C2)nc2c1c(=O)n(C)c(=O)n2C (stereo unspecified)	9.2%
O=C1NC(C(=O)Nc2cccc(Cl)c2)Cn2cccc21 (stereo unspecified)	-18.1%
COCCNc1nc2cc(C(=O)N[C@@H]3CC[C@@H](N)C3)ccc2n1C	3.9%
CC(=O)NC[C@@H]1C=C(C)[C@H](Cc2nnc(-c3cncn3C)o2)C[C@H]1C(C)C	0.4%[44.1 µM]
CCOc1ccccc1NC(=O)Cn1c(N2CCOCC2)nc(COC)cc1=O	i
SMILES	Pf Dd2 growth
CNC(=O)[C@@H](c1ccccc1)N1CCC[C@H]1C(=O)NCCc1c[nH]c2ccccc12	i
C[S+](=O)([O-])N1CC2(CCN(Cc3c[nH]c4ccccc34)CC2)Cc2ccccc21	11.2µM*
Cc1cnc(C)c(N2CCC(Oc3ccc4c(cnn4CCC(=O)O)c3)CC2)n1	-23.0%[44.1 µM]
Cc1c(C(=O)Nc2ccc(F)c(Cl)c2)oc2ccc(S(=O)(=O)N(C)C3CCCCC3)cc12	-26.2%
Cc1cccc(C(=O)N2CCC(N3C(=O)C4(CCCCC4)C3c3ccncc3)CC2)c1 (stereo unspecified)	6.31µM*
CCCCCC(=O)Nc1nc2c(s1)C[C@@H]1[C@](C)(CO)[C@H](O)CC[C@@]1(C)[C@@H]2CC(=O)N(C)Cc1ccccc1	i
CCn1ccc2cc(S(=O)(=O)N3CCC(C(=O)NCc4ccc(F)cc4)CC3)ccc21	13.1%
CCCNC(=O)c1c(OCC2CC2)cc(=O)n2c1CCOCC2	-1.2%
CC(C)C1=NOC2(CCN([S+](=O)([O-])c3cccs3)C2)C1 (stereo unspecified)	8.7%
O=C1CC2(CCN([S+](=O)([O-])c3cccs3)CC2)Oc2ccccc2N1	-24.9%
Cn1c(=O)n(C)c2cc(N3CCCC3)c(NC(=O)Nc3ccccc3)cc21	i
COCCc1nncn1C1CCN(C(=O)c2ccc(C)cc2)CC1	-18.8%
Cc1ccc(-c2nnc(C3CN(C(=O)c4cc(C)nn4C)CC34CCOCC4)o2)cc1 (stereo unspecified)	i
O=C(NCCc1noc(C2CC2)n1)Nc1ccc(C(F)(F)F)cc1	-29.9%
COC(=O)[C@@H]1Cc2c([nH]c3ccccc23)[C@H]2C[C@H](NCc3cccs3)C[C@@H](c3ccccc3)N21	7.94µM*
Cc1ccc(S(=O)(=O)c2nnn3c2nc(NC(C)C)c2cc(Cl)ccc23)cc1C	7.0%
CS(=O)(=O)N1CCCN(C(=O)c2ccoc2)CCNC(=O)CC1c1ccccc1 (stereo unspecified)	23.0%
Cc1cc(NC(=O)c2ccc3c(c2)N(C)C2CCCCN2C3=O)ccc1F (stereo unspecified)	-8.2%
CC(=O)N1CCCN(C(=O)[C@@H]2Cc3cn(C)c4cccc(c34)[C@H](CC(C)C)N2)CC1	-5.5%[44.1 µM]
O=C1NC2(CCN(CC3CCCCC3)CC2)COc2ccccc21	10µM*
